Compound activity: PubChem, Sanford-Burnham Center for Chemical Genomics
An excerpt weighted towards active compounds, which were near 1.4% of everything screened.
FAS TE block – inhibitors of human fatty acid synthase thioesterase domain | 360,000 tested, 0.67% active | inhibition, % at 15 µM | recombinant FAS-TE, OMFH fluorogenic substrate, fluorescence endpoint;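 active means compounds whose normalised, plate-corrected inhibition of enzyme fluorescence in the single-dose primary screen is 50% or more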;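 further: 0% = DMSO with enzyme and 100% = substrate without enzyme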
APOBEC3G inh – APOBEC3G (human) deaminase inhibition | Q9HC16 | inhibition, % at 20 µM | 330,000 tested, 0.28% active | recombinant A3G, ssDNA deamination FAM/TAMRA fluorescence;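 active means inhibition of at least 40% at 20 µM, with no more than 30% in the related APOBEC3A deaminase screen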;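 further: plate controls were DMSO wells with A3G for no effect and wells lacking A3G enzyme for full effect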
GC-A act – GC-A (human) enzyme activation; HEK293 GC-A cells, cGMP TR-FRET, EC30 ANP; 0% at EC30 ANP, 100% saturating ANP; activation, % at 10 µM; 370,000 tested, 0.14% active; in the data active means activation above about 40%
Target sequence (P16066 whole entry, looked up): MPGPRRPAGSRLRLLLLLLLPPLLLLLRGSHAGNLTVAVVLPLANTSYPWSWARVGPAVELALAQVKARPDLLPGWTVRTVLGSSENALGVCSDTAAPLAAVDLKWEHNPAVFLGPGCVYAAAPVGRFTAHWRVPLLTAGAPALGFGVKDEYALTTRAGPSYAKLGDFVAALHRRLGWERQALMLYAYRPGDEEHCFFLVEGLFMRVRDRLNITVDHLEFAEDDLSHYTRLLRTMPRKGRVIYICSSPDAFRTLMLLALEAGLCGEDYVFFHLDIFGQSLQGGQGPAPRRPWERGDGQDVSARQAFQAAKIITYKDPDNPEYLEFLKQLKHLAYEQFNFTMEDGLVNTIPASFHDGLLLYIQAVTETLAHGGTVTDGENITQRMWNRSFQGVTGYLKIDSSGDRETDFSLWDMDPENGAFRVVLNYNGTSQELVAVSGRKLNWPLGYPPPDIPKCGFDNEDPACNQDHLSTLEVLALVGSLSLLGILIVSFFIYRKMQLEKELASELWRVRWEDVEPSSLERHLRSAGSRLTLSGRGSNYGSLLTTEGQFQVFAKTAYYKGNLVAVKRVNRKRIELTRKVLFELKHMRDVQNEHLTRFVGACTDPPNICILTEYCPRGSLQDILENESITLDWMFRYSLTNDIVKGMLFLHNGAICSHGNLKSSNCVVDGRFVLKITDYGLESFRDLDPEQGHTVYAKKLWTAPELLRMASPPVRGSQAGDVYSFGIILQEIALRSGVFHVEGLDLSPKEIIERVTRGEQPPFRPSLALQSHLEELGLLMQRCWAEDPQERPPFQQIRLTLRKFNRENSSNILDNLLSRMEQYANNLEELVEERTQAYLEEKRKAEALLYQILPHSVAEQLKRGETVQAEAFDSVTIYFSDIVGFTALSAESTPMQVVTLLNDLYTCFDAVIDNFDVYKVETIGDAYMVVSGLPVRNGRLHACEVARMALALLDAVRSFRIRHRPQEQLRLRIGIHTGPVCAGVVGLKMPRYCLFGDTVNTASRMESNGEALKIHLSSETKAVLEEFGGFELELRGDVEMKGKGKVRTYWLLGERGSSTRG
GC-B act – GC-B (human) receptor activation | P20594 | HEK293-GC-B cells, CNP EC30, cGMP TR-FRET; 0% at EC30 CNP, 100% saturating CNP | activation, % at 10 µM | 370,000 tested, 0.11% active | AID 1920062;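 active means activation at 10 µM reaching about 35% in either raw or pattern-adjusted values, limit read from the data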
APOBEC3A inh – inhibitors of human APOBEC3A DNA deaminase; recombinant A3A, FAM/TAMRA ssDNA deamination fluorescence; inhibition, % at 20 µM; 330,000 tested, 0.41% active; AID 493011;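 active means at least 40% inhibition at 20 µM here, with at most 30% in a related deaminase screen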;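 further: plate controls were A3A with DMSO for no effect and wells lacking A3A enzyme for full effect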
A3G conf – APOBEC3G (human) deaminase inhibition, confirmed; shares compounds with APOBEC3G inh; recombinant A3G ssDNA deaminase, UDG/FAM-TAMRA fluorescence; inhibition, % at 20 µM; 890 tested, 72% active; AID 493152;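 active means inhibition reaching a set limit in any replicate at 20 µM, the limit being 80% of the first screen's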
UDG ctr A3G – E. coli UDG inhibition in APOBEC3G counter-screen. shares compounds with APOBEC3G inh. UDG counterscreen, FAM/TAMRA oligo fluorescence. inhibition, % at 20 µM. 710 tested, under 10 active. AID 504715;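 active means compounds giving 40% or more inhibition at 20 µM in any one of the three replicates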;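 further: plate controls were DMSO wells with UDG and oligo for no effect and DMSO wells lacking both for full effect; inhibitors lower the FAM signal released by uracil excision and alkaline cleavage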
FAS-TE conf – FAS thioesterase (human) inhibition, confirmation | shares compounds with FAS TE block | recombinant FAS-TE, OMFH fluorogenic substrate, fluorescence | inhibition, % at 15 µM | 2,300 tested, 45% active | AID 624325;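 active means compounds inhibiting the enzyme by at least 50% at 15 µM in any one of the replicates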;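 further: 0% = enzyme with DMSO only and 100% = wells lacking enzyme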
* marks the source's active call; other numbers are inactive results; x = no result shown; ! = repeats disagree.

SMILES	FAS TE block	APOBEC3G inh	GC-A act	GC-B act	APOBEC3A inh	A3G conf	UDG ctr A3G	others
COc1ccc(/C=N/n2c(-c3n[nH]c4c3CCC4)n[nH]c2=S)cc1OC	-9	48*	-2	6	0	61*	-3
O=S(=O)(Nc1ccc(O)c(NS(=O)(=O)c2ccccc2)c1)c1ccccc1	-7	50*	0	0	2	69*	-2
CCN(CC)C(=O)CSc1ncnc2c(-c3cccs3)nsc12	21	54*	-16	0	26	45*	-3
COC(=O)c1cc2c(c3c4cc(F)ccc4n(S(=O)(=O)c4cccc(C)c4)c13)C(=O)N(Cc1ccc(C(F)(F)F)cc1)C2	x	x	-1	-5	x	x	x
COc1ccccc1NC(=S)OC1CCC12CCC(c1ccccc1)CC2 (stereo not drawn)	x	x	-4	0	x	x	x
Nc1ccccc1Sc1nc2ccccc2[nH]1	-114	57*	1	2	0	2	x
Cc1ccccc1CS(=O)(=O)c1ncc(Cl)c(C(=O)Nc2ccc(F)cc2)n1	50*	4	42*	10	0	x	x	FAS-TE conf=29
C=C(C)C(=O)Nc1cccc(C2=NOC3(C2)C[C@H](C(N)=O)N(C(=O)COc2ccc(Cl)cc2)C3)c1 (stereo partly drawn)	-7	88*	-1	4	23	91*	-3
CCc1ccccc1N1CSC2=C(C#N)C(c3ccccc3F)CC(=O)N2C1 (stereo not drawn)	-2	26	5	-2	-4	x	x
Cc1ccc(-c2n[nH]c(=S)n2C)cc1	-3	x	5	-4	x	x	x
CCCC(=O)N1CCC[C@]2(CC[C@H](CCC#N)O2)C1	x	x	4	0	x	x	x
COc1ccc(OC)c2c1C(=O)C(Cl)=C(Cl)C2=O	30	88*	43*	22	-6	92*	-2
CCn1c2ccccc2c2cc(C=NNC(=O)CSc3nc4ccccc4c(=O)n3-c3ccccc3)ccc21	x	x	-1	-3	x	x	x
CC(=O)[C@@H]1[C@@H]2C(=O)N(c3ccccc3F)C(=O)[C@@H]2[C@H]2c3ccccc3C=NN12	-8	-1	3	-2	1	x	x
O=C(N[C@H](C(=O)N1CCC[C@H]1C(=O)NCCc1ccccc1Cl)c1ccccc1)c1cccs1	x	x	-7	-11	x	x	x
O=[N+]([O-])c1ccc(O)c(/C=N/NC(=S)Nc2ccc(Cl)cc2Cl)c1	42	-4	-1	-3	1	x	x
Cc1ccc(/C=N/NC(=O)CSc2nc3ccccc3c(=O)n2-c2ccccc2)s1	-13	1	2	5	1	x	x
CCCCn1c(-c2nn(C)c(C)c2Cl)n[nH]c1=S	-8	40*	1	-4	-4	78*	-5
COc1ccc(S(=O)(=O)Nc2ccc(-c3ccc(N4CCCC4)nn3)cc2)cc1C	9	-12	-12	-9	-2	x	x
CCN(CC)C(=O)CC[C@@H]1CC[C@]2(CCCN(S(=O)(=O)c3ccccc3)C2)O1	x	x	-8	-2	x	x	x
COc1ccc(-c2cscc2N)cc1	x	x	-2	-5	x	x	x
Cc1ccc(-c2nnc(SCC(=O)Nc3ccc(OCc4ccccc4)cc3)n2-c2ccc(Cl)cc2)cc1	x	x	0	7	x	x	x
Nc1nc(-c2cc3c(cc2Cl)OCCO3)cs1	0	52*	0	-3	-1	-9	-3
CCn1c(-c2cccc(S(=O)(=O)N3CCCC3)c2)n[nH]c1=S	-6	51*	2	3	1	27*	-2
O=C(NCc1cccnc1)c1ccc(COc2ccc(Cl)cc2Cl)o1	-3	-23	20	-1	3	x	x
SMILES	FAS TE block	APOBEC3G inh	GC-A act	GC-B act	APOBEC3A inh	A3G conf	UDG ctr A3G	others
Cc1ccc(S(=O)(=O)/C(C#N)=C/c2c(N3CCCCC3)nc3ccccn3c2=O)cc1	62*	49*	0	-11	-2	-3	-3	FAS-TE conf=36
CC(C)Cn1c(-c2cccc(S(=O)(=O)N3CCOCC3)c2)n[nH]c1=S	-8	44*	4	0	-1	69*	1
CCCC1CCC(=NNS(=O)(=O)c2ccc(C)c([N+](=O)[O-])c2)CC1 (stereo not drawn)	34	-5	0	-3	2	x	x
Cn1c(-c2sc3ccccc3c2Cl)n[nH]c1=S	-8	41*	2	-4	-3	63*	-2
O=C(N/C(=C\c1ccc(Br)cc1)C(=O)N1CCOCC1)c1ccc([N+](=O)[O-])cc1	91*	-4	7	7	-4	x	x	FAS-TE conf=93*
O=C(c1ccc(F)cc1F)N(Cc1ccccn1)CC1CCCO1 (stereo not drawn)	x	x	4	1	x	x	x
CC(=O)Nc1ccc(S(=O)(=O)NCC2CCN(C(=O)C(=O)c3cc4ccccc4o3)CC2)cc1	x	x	3	3	x	x	x
Cc1c(C(=O)OC(C)C(=O)N(C)Cc2ccccc2)oc2ccccc12 (stereo not drawn)	26	-4	-2	-3	-2	x	x
CCN1CCN(C(=S)c2ccc(Cl)cc2)CC1	-4	68*	3	-2	-1	75*	-2
C=C(C)C(=O)Nc1cccc(C2=NOC3(C2)C[C@@H](C(N)=O)N(C(=O)C2(C)CC2)C3)c1 (stereo partly drawn)	-10	89*	2	0	21	94*	x
CCCC(C)c1nnc(NC(=O)c2cc(C(=O)OC)cc([N+](=O)[O-])c2)s1 (stereo not drawn)	55*	60*	5	6	10	73*	1	FAS-TE conf=58*
S=c1[nH]nc(-c2ccccn2)n1/N=C/c1cccc(Cl)c1	-6	43*	6	0	-5	77*	-1
Cn1c(CSCCOc2ccccc2)n[nH]c1=S	-2	41*	-2	-4	4	24	x
CN1CCN(c2ccc(S(=O)(=O)N3CCCCC3)cc2NC(=O)/C=C/c2ccc(OC(F)F)cc2)CC1	6	-1	-4	1	29	x	x
CC(=C/c1ccccc1)/C=N/n1c(-c2ccncc2)n[nH]c1=S	-3	61*	2	-2	-2	94*	2
COc1cc(/C=N/n2c(-c3ccccc3)n[nH]c2=S)cc(OC)c1O	-3	48*	-2	-2	-10	64*	-7
COc1ccc([C@@H]2C[C@H]3[C@@H](CN2S(=O)(=O)c2ccccc2)C(=O)C[C@@H](c2ccccc2)N3S(=O)(=O)c2ccc(C)cc2)cc1	27	x	1	2	x	x	x
O=S(=O)(c1ccccc1)N(F)S(=O)(=O)c1ccccc1	-5	46*	5	-8	1	53*	-2
Cc1ccc(-n2c(N)c(C(N)=O)sc2=S)c(C)c1	-9	45*	6	2	1	14	x
COc1ccc(N2CCN(CCCNC(=O)Cc3ccc(C(F)(F)F)cc3)CC2)cc1	x	x	-6	0	x	x	x
CCN1CCN(c2ccc(S(=O)(=O)N3CCOCC3)cc2NC(=O)CC(C)C)CC1	-13	2	-6	2	3	x	x
